# Laboratory results published in the supplement of paper PMC10849652.
# Of roughly 8,800 targets only a part is listed; those with a hit were picked by preference. About 0.5% of all pairs of compound and target were hits. A number with no mark means an inactive call.
# Key:
# Assay in all cases: log2 fold change, soluble protein after heating vs DMSO (PISA); higher = thermal stabilisation; K562 lysate, 10 uM; active = over 0.2 and 3.5 SD of the protein, either way, in both replicates (recomputed)
# [1] = compound: CS(=O)(=O)CCNCc1ccc(-c2ccc3ncnc(Nc4ccc(OCc5cccc(F)c5)c(Cl)c4)c3c2)o1 [lapatinib]
# In short: (§1)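 To prepare the extract, K562 pellets were dounce-homogenised in PBS pH 7.4 with 1 mM MgCl2, giving crude material at 1 mg/mL protein. This was treated with 10 μM compound for 30 min, then heated in aliquots for 3 min over 48°C-58°C before pooling and addition of NP-40 to 0.5% at 4°C. Centrifugation at 21,000xg for 90 min left soluble protein in the supernatant, which TMTpro 16plex LC-MS/MS quantified with equalised channel sums. Results are log-two fold changes in thermal stability compared with solvent controls, from duplicates.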
# [2] = compound: CS(=O)(=O)N1CCN(Cc2cc3nc(-c4cccc5[nH]ncc45)nc(N4CCOCC4)c3s2)CC1 [pictilisib]
# In short: as §1
# [3] = compound: C[C@@H](Oc1cc(-c2cnn(C3CCNCC3)c2)cnc1N)c1c(Cl)ccc(F)c1Cl [crizotinib]
# In short: as §1
# [4] = compound: C[C@H](C1=CC=C(C=C1)C(=O)NC2=C3C=CNC3=NC=C2)N
# In short: as §1
# [5] = compound: C[C@H](Nc1ncnc2nc[nH]c12)c1cc2cccc(Cl)c2c(=O)n1-c1ccccc1 [duvelisib]
# In short: as §1
# [6] = compound: Cc1cc(Nc2cc(CN3CCOCC3)c3nc(C)c(Cc4ccc(Cl)cc4F)n3n2)n[nH]1 [gandotinib]
# In short: as §1
# [7] = compound: Cc1cc(Nc2cc(N3CCN(C)CC3)nc(Sc3ccc(NC(=O)C4CC4)cc3)n2)n[nH]1 [tozasertib]
# In short: as §1
# [8] = compound: Cc1ccc(-n2nc(C(C)(C)C)cc2NC(=O)Nc2ccc(OCCN3CCOCC3)c3ccccc23)cc1 [doramapimod]
# In short: as §1
# [9] = compound: Cc1ccc(NC(=O)c2ccc(CN3CC[C@H](N(C)C)C3)c(C(F)(F)F)c2)cc1Nc1nccc(-c2cncnc2)n1 [bafetinib]
# In short: as §1
# [10] = compound: Cc1cccc(CC(=O)N2CCc3c2ccc(-c2cn(C)c4ncnc(N)c24)c3F)n1
# In short: as §1
# [11] = compound: Cc1cn(-c2cc(NC(=O)c3ccc(C)c(Nc4nccc(-c5cccnc5)n4)c3)cc(C(F)(F)F)c2)cn1 [nilotinib]
# In short: as §1
# [12] = compound: Cc1nc(Nc2n[nH]c3c2CN(C(=O)N[C@H](CN(C)C)c2ccccc2)C3(C)C)c2sccc2n1
# In short: as §1
# [13] = compound: Cc1nc(Nc2ncc(C(=O)Nc3c(C)cccc3Cl)s2)cc(N2CCN(CCO)CC2)n1 [dasatinib]
# In short: as §1
# [14] = compound: Cc1ncc(-c2ccnc(Nc3ccc(S(C)(=O)=O)cc3)n2)n1C(C)C
# In short: as §1
# [15] = compound: Cn1cc(-c2ccc3c(c2)CCN3C(=O)Cc2cccc(C(F)(F)F)c2)c2c(N)ncnc21
# In short: as §1
# [16] = compound: Cn1cc(CNCC2CCN(c3ncc(C(=O)NO)cn3)CC2)c2ccccc21 [quisinostat]
# In short: as §1
# [17] = compound: Cn1cncc1[C@@](N)(c1ccc(Cl)cc1)c1ccc2c(c1)c(-c1cccc(Cl)c1)cc(=O)n2C [tipifarnib]
# In short: as §1
# [18] = compound: NC(=O)Nc1cc(-c2cccc(F)c2)sc1C(=O)N[C@H]1CCCNC1
# In short: as §1
# [19] = compound: NC(=O)c1cnc(N[C@@H]2CCCC[C@@H]2N)nc1Nc1cccc(-n2nccn2)c1
# In short: as §1
# [20] = compound: NC1(c2ccc(-c3nc4ccn5c(=O)[nH]nc5c4cc3-c3ccccc3)cc2)CCC1
# In short: as §1
# UniProt P42684, sequence (P42684 whole entry, looked up): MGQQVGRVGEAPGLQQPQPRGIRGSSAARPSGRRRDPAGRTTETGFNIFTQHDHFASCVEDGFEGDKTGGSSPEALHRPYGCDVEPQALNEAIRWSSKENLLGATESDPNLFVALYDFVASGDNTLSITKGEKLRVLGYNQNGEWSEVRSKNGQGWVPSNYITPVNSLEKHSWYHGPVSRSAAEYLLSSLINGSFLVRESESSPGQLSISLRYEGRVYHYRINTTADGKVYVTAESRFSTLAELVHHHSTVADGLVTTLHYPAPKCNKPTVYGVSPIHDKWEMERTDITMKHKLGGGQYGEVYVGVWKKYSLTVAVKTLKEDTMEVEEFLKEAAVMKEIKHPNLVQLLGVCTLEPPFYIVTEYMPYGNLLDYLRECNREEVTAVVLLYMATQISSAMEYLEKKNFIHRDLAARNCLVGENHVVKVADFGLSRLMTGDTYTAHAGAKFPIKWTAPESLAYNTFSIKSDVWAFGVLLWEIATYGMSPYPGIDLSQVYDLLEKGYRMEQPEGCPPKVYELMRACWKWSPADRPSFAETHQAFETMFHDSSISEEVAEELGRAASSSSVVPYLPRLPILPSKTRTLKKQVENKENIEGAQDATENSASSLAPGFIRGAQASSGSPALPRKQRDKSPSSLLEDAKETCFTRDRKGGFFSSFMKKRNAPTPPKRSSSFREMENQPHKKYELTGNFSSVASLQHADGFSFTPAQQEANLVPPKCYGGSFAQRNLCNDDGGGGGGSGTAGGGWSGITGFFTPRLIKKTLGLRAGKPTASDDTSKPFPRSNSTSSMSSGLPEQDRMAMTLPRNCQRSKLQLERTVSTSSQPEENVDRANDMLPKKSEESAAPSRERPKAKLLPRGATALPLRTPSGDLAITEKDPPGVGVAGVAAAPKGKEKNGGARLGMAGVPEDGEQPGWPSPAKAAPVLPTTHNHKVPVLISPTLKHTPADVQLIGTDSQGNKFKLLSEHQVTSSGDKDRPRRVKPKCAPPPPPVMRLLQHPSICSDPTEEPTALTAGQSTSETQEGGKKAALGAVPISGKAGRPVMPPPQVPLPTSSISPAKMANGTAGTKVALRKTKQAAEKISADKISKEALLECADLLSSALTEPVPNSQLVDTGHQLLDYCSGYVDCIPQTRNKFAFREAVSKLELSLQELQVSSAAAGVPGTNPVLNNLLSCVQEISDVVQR
# UniProt P31751, sequence (P31751 whole entry, looked up): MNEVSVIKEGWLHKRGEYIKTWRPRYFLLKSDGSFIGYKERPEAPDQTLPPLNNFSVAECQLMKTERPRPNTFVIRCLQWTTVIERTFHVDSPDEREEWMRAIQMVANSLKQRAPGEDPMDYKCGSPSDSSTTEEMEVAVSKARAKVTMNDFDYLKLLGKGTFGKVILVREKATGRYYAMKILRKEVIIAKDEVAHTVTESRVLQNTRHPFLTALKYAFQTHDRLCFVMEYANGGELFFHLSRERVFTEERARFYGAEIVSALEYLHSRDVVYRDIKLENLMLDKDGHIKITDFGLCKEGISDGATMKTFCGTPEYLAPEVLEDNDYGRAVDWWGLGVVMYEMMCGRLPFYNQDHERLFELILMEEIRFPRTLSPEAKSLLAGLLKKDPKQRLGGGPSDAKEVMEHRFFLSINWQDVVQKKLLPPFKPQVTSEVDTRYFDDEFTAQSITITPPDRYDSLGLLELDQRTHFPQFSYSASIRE
# UniProt Q5VST6, sequence (Q5VST6 whole entry, looked up): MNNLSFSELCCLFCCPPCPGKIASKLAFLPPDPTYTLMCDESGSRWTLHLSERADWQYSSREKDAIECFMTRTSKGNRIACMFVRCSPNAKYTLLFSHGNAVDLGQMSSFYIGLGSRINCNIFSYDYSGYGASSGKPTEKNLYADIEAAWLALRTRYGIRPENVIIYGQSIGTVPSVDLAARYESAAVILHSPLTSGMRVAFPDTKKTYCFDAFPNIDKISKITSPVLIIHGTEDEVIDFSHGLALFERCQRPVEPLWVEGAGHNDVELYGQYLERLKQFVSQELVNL
# UniProt Q9UKA4, sequence (Q9UKA4 whole entry, looked up): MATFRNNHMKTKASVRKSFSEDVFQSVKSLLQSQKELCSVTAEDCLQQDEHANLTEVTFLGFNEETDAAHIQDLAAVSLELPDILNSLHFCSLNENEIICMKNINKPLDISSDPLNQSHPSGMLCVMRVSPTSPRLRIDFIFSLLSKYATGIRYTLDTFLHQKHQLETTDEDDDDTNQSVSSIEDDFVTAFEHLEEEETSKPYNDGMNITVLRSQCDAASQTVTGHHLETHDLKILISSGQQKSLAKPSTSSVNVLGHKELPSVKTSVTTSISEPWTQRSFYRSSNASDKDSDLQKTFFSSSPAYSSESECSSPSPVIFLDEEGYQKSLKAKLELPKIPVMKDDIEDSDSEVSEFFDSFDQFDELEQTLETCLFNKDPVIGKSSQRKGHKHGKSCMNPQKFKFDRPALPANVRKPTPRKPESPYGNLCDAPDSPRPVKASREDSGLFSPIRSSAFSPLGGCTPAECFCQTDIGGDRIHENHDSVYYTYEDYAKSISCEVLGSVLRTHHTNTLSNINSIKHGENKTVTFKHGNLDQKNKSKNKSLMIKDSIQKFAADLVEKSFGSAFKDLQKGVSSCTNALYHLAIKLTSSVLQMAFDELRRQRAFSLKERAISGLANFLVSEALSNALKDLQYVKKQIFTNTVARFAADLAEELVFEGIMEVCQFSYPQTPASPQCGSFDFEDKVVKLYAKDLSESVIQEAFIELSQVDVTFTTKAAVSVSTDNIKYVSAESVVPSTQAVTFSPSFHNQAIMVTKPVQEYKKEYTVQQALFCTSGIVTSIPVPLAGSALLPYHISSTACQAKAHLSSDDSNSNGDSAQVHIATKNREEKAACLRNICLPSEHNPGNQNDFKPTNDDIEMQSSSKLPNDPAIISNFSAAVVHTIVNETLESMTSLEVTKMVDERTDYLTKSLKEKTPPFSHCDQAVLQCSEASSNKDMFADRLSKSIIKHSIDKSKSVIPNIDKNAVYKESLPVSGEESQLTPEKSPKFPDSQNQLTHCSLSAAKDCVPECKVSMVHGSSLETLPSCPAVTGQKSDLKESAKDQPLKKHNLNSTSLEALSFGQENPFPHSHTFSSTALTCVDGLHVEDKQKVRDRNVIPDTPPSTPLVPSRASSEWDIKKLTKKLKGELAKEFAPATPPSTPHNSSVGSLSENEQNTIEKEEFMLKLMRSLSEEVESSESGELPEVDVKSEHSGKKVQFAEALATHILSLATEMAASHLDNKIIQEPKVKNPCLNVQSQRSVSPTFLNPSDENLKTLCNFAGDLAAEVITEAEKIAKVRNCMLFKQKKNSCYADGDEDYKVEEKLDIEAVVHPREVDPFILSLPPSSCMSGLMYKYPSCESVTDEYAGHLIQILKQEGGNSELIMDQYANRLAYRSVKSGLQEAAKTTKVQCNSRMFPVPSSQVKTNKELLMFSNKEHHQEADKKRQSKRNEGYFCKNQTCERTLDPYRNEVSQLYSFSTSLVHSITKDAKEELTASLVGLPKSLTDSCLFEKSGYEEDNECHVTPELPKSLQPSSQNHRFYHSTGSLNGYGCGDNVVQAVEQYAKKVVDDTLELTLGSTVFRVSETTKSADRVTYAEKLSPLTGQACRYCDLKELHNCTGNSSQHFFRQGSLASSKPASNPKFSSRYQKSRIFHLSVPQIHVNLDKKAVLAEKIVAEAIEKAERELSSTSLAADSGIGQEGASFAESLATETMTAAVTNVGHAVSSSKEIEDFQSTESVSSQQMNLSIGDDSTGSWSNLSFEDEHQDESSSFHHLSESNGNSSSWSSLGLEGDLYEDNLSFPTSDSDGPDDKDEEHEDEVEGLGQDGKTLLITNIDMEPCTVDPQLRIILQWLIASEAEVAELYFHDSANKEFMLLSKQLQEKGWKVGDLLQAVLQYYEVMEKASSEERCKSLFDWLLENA
# UniProt Q9NP73, sequence (Q9NP73 whole entry, looked up): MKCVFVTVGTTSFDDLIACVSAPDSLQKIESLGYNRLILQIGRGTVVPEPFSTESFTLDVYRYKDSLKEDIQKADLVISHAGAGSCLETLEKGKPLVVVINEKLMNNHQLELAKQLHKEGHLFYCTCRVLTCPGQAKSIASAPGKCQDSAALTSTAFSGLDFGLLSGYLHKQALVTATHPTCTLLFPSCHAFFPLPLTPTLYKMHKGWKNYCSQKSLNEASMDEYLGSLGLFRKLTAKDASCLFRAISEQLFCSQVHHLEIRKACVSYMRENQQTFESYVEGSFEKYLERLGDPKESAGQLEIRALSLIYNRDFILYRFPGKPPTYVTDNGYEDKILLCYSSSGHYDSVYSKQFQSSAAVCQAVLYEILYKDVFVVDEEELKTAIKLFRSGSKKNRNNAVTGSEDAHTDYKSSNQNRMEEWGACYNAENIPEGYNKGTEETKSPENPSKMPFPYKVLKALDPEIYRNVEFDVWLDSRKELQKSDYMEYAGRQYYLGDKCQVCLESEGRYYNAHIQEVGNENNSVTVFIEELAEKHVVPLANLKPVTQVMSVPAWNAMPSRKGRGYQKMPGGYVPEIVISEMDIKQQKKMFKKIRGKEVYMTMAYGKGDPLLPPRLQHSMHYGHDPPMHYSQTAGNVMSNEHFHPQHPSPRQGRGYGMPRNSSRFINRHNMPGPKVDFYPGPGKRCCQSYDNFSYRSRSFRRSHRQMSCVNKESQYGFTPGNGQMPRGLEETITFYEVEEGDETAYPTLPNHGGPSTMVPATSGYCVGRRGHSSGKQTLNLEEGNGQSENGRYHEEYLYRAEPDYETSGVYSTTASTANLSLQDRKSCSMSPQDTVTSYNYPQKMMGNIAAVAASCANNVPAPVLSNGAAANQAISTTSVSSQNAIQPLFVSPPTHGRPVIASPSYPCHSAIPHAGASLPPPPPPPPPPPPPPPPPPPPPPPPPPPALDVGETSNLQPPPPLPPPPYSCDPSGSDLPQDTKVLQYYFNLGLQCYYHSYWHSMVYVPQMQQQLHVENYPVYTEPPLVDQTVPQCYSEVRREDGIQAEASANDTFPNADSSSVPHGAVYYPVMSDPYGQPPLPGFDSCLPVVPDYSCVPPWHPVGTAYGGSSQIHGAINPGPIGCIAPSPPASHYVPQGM
Target,log2 fold change [1],log2 fold change [2],log2 fold change [3],log2 fold change [4],log2 fold change [5],log2 fold change [6],log2 fold change [7],log2 fold change [8],log2 fold change [9],log2 fold change [10],log2 fold change [11],log2 fold change [12],log2 fold change [13],log2 fold change [14],log2 fold change [15],log2 fold change [16],log2 fold change [17],log2 fold change [18],log2 fold change [19],log2 fold change [20]
ARHGAP21 (UniProt Q5T5U3),0.081,-0.116,-0.073,0.071,-0.007,0.102,-0.092,0.013,-0.133,0.053,-0.017,-0.014,-0.039,-0.036,0.017,-0.06,0.019,0.053,0.002,-0.021
ANP32A (UniProt P39687),0.068,-0.001,0,-0.063,-0.003,0.065,0.014,0.096,0.126,0,-0.003,0.03,0.125,-0.011,-0.039,-0.006,0.002,-0.097,0.012,-0.359 (active)
ABHD17B (UniProt Q5VST6),0.075,-0.076,-0.051,0.01,0.026,-0.012,-0.513 (active),-0.026,0.01,0.183,0.032,0.057,0.007,0.087,0.095,0.003,-0.099,0.009,-0.041,0.009
AKAP11 (UniProt Q9UKA4),0.021,-0.08,0.025,-0.02,0.015,-0.176,0.061,-0.036,-0.084,-0.005,-0.001,-0.06,-0.074,0.188,0.092,0.012,0.022,0.008,0.014,-0.05
APAF1 (UniProt O14727),0.022,-0.068,-0.09,-0.015,-0.011,-0.058,-0.025,0.05,0.02,0.061,-0.013,0.116,-0.036,0.025,0.073,-0.091,-0.026,0.052,0,0.026
AKR1B1 (UniProt P15121),-0.009,0.006,0.065,-0.102,-0.006,0.037,-0.014,-0.022,0.011,0.006,0.031,-0.022,0.086,0.028,-0.136,0.016,-0.036,0.03,-0.009,0.038
ALG8 (UniProt Q9BVK2),-0.043,-0.043,0.017,-0.211,-0.013,0,0.116,-0.06,-0.08,0.087,-0.007,-0.008,-0.051,-0.077,0.02,0.019,-0.165,0.043,-0.025,-0.006
ANXA1 (UniProt P04083),0.005,0.013,0.018,-0.013,0.016,-0.005,0.012,0.008,0.038,0.028,-0.01,-0.009,-0.009,-0.006,-0.006,0.034,0.026,-0.015,0.003,0.009
ABCF3 (UniProt Q9NUQ8),-0.019,0.006,-0.033,0.02,0.018,-0.075,0.063,0.011,-0.062,0.017,-0.025,0.014,-0.053,0.001,0.044,-0.04,-0.003,0.012,0.011,-0.062
ABL2 (UniProt P42684),-0.053,-0.029,0.367,-0.216,0.079,0.228,0.273,-0.04,0.439,0,-0.084,0.157,0.067,0.091,0.064,-0.16,-0.116,0.103,-0.028,-0.027
ARL1 (UniProt P40616),0.001,0.051,-0.028,-0.056,0.001,0.159,0.004,0.228 (active),-0.027,0.096,0.092,-0.074,0.026,-0.118,-0.016,-0.082,-0.268,0.01,-0.001,0.005
ACAT1 (UniProt P24752),-0.024,-0.013,0.029,-0.018,-0.016,0.03,-0.009,-0.005,0.026,0.008,0.028,-0.021,0.015,0.019,-0.029,-0.006,0.044,-0.001,-0.005,0.021
ACTBL2 (UniProt Q562R1),0.163,0.102,0.091,0.408,-0.035,-0.166,-0.201,-0.15,0.37,-0.547 (active),0.32,-0.036,-0.075,0.139,-0.067,0.184,0.087,-0.03,-0.008,0.006
AMMECR1 (UniProt Q9Y4X0),0.005,-0.013,-0.011,-0.027,0.022,-0.019,0.039,-0.009,-0.04,0.037,-0.005,-0.025,-0.037,0.017,0.035,-0.054,0.022,0.021,0.007,-0.024
AKT2 (UniProt P31751),-0.022,0.005,0.015,-0.007,-0.005,-0.022,0.033,-0.015,0.051,-0.036,-0.013,-0.004,0.003,-0.008,0.005,0.001,0.017,0.019,-0.015,0.559 (active)
ALG13 (UniProt Q9NP73),0.017,-0.002,-0.12,-0.075,0,0.044,-0.091,-0.015,-0.025,0.127,0.089,-0.012,-0.044,0.218,0,-0.067,-0.036,-0.004,0.028,-0.009
